Measured values published in PubChem BioAssay AID1159580 (chemical genetic matrix, 2015).
Hit rate of the full screen: of about 5,500 compounds, about 2,000 (36%) were called active. About 18% were inconclusive and are not listed. Rule as the data show it: active = normalized growth mostly below about 0.91 (no sharp cut-off); inconclusive = no clear call, values can overlap the other calls; inactive = mostly above about 0.92. Some of the results follow.

Assay: chemical genetic growth profiling, strain panel (AID 1159580);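 also: tested at 20 µM; growth read once vehicle control cultures reached saturation at 30 °C; 1 = growth at the plate median or of vehicle wells; lower values mean less growth of the strain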
Settings: growth OD
[1] = S. cerevisiae deletion strains, locus YAL013W, strain DEP1, stronger effect = lower value
[2] = S. cerevisiae deletion strains, locus YBR229C, strain ROT2, stronger effect = lower value
[3] = S. cerevisiae deletion strains, locus YCL061C, strain MRC1, stronger effect = lower value
[4] = S. cerevisiae deletion strains, locus YDL101C, strain DUN1, stronger effect = lower value
[5] = S. cerevisiae deletion strains, locus YDR150W, strain NUM1, stronger effect = lower value
[6] = S. cerevisiae deletion strains, locus YEL061C, strain CIN8, stronger effect = lower value
[7] = S. cerevisiae deletion strains, locus YGR078C, strain PAC10, stronger effect = lower value
[8] = S. cerevisiae deletion strains, locus YHR030C, strain SLT2, stronger effect = lower value
[9] = S. cerevisiae deletion strains, locus YHR087W, strain rtc3, stronger effect = lower value
[10] = S. cerevisiae deletion strains, locus YJR043C, strain POL32, stronger effect = lower value
[11] = S. cerevisiae deletion strains, locus YLR039C, strain RIC1, stronger effect = lower value
[12] = S. cerevisiae deletion strains, locus YLR058C, strain SHM2 (second series), stronger effect = lower value
[13] = S. cerevisiae deletion strains, locus YLR085C, strain ARP6, stronger effect = lower value
[14] = S. cerevisiae deletion strains, locus YLR262C, strain YPT6, stronger effect = lower value
[15] = S. cerevisiae deletion strains, locus YML094W, strain GIM5, stronger effect = lower value
[16] = S. cerevisiae deletion strains, locus YMR219W, strain ESC1, stronger effect = lower value
[17] = S. cerevisiae deletion strains, locus YMR263W, strain SAP30, stronger effect = lower value
[18] = S. cerevisiae deletion strains, locus YNL153C, strain GIM3, stronger effect = lower value
[19] = S. cerevisiae deletion strains, locus YNL298W, strain CLA4 (second series), stronger effect = lower value
[20] = S. cerevisiae deletion strains, locus YNL322C, strain KRE1, stronger effect = lower value
[21] = S. cerevisiae deletion strains, locus YNR030W, strain Alg12, stronger effect = lower value
[22] = S. cerevisiae deletion strains, locus YPL055C, strain LGE1, stronger effect = lower value
[23] = S. cerevisiae deletion strains, locus YPL241C, strain CIN2, stronger effect = lower value
[24] = S. cerevisiae deletion strains, locus YPR135W, strain CTF4, stronger effect = lower value

Measured: normalized growth

Cc1cc(C)c(Cn2nc(C(C)(C)C)cc2C(=O)Nc2cccc(C(F)(F)F)c2)c(C)c1
inactive: [1] 0.991 | [2] 1.06 | [3] 0.99 | [4] 0.999 | [5] 1.16 | [6] 0.986 | [7] 0.998 | [8] 1.1 | [9] 0.999 | [10] 0.927 | [11] 1.02 | [12] 1 | [13] 1.01 | [14] 1.02 | [15] 1 | [16] 0.998 | [17] 0.988 | [18] 1 | [19] 1.02 | [20] 0.992 | [21] 0.994 | S. cerevisiae deletion strains, locus YOL006C, strain TOP1, stronger effect = lower value 1.06 | [22] 1.05 | [23] 0.995 | [24] 1.07 | S. cerevisiae strains, strain wild type, stronger effect = lower value 1

CC(C)(C)c1cc(C(=O)NNc2cccc(Cl)c2)n(Cc2ccccc2)n1
active: S. cerevisiae deletion strains, locus YLR113W, strain HOG1, stronger effect = lower value 0.787
inactive: S. cerevisiae deletion strains, locus YAR019C, strain CDC15, stronger effect = lower value 0.98 | S. cerevisiae deletion strains, locus YBL105C, strain PKC1, stronger effect = lower value 0.978 | S. cerevisiae deletion strains, locus YBR135W, strain CKS1, stronger effect = lower value 0.983 | S. cerevisiae deletion strains, locus YBR136W, strain MEC1, stronger effect = lower value 0.973 | S. cerevisiae deletion strains, locus YBR160W, strain CDC28, stronger effect = lower value 0.975 | S. cerevisiae deletion strains, locus YDL017W, strain CDC7, stronger effect = lower value 0.987 | S. cerevisiae deletion strains, locus YDL028C, strain MPS1, stronger effect = lower value 0.975 | [4] 0.955 | S. cerevisiae deletion strains, locus YDL108W, strain KIN28, stronger effect = lower value 0.978 | S. cerevisiae deletion strains, locus YDL132W, strain cdc53, stronger effect = lower value 0.969 | S. cerevisiae deletion strains, locus YDL214C, strain PRR2, stronger effect = lower value 0.917 | S. cerevisiae deletion strains, locus YDR052C, strain DBF4, stronger effect = lower value 0.976 | S. cerevisiae deletion strains, locus YDR054C, strain cdc34, stronger effect = lower value 0.979 | S. cerevisiae deletion strains, locus YDR226W, strain ADK1, stronger effect = lower value 0.985 | S. cerevisiae deletion strains, locus YDR477W, strain SNF1, stronger effect = lower value 0.923 | S. cerevisiae deletion strains, locus YER123W, strain YCK3, stronger effect = lower value 0.832 | S. cerevisiae deletion strains, locus YER133W, strain GLC7, stronger effect = lower value 0.926 | S. cerevisiae deletion strains, locus YFL009W, strain cdc4, stronger effect = lower value 0.992 | S. cerevisiae deletion strains, locus YFL029C, strain CAK1, stronger effect = lower value 0.939 | S. cerevisiae deletion strains, locus YFR003C, strain YPI1, stronger effect = lower value 0.99 | S. cerevisiae deletion strains, locus YFR019W, strain FAB1, stronger effect = lower value 0.911 | S. cerevisiae deletion strains, locus YFR028C, strain CDC14, stronger effect = lower value 0.974 | S. cerevisiae deletion strains, locus YGR040W, strain KSS1, stronger effect = lower value 0.906 | S. cerevisiae deletion strains, locus YGR052W, strain FMP48, stronger effect = lower value 0.922 | S. cerevisiae deletion strains, locus YGR092W, strain DBF2, stronger effect = lower value 0.822 | [8] 0.862 | S. cerevisiae deletion strains, locus YHR079C, strain IRE1, stronger effect = lower value 0.927 | S. cerevisiae deletion strains, locus YHR082C, strain KSP1, stronger effect = lower value 0.962 | S. cerevisiae deletion strains, locus YHR205W, strain SCH9, stronger effect = lower value 0.894 | S. cerevisiae deletion strains, locus YIL147C, strain SLN1, stronger effect = lower value 0.981 | S. cerevisiae deletion strains, locus YJL095W, strain BCK1, stronger effect = lower value 0.825 | S. cerevisiae deletion strains, locus YJL128C, strain PBS2, stronger effect = lower value 0.956 | S. cerevisiae deletion strains, locus YJL157C, strain FAR1, stronger effect = lower value 0.892 | S. cerevisiae deletion strains, locus YJR016C, strain ILV3, stronger effect = lower value 0.985 | S. cerevisiae deletion strains, locus YJR066W, strain TOR1 (second series), stronger effect = lower value 0.884 | S. cerevisiae deletion strains, locus YJR066W, strain TOR1, stronger effect = lower value 0.935 | S. cerevisiae deletion strains, locus YKL048C, strain ELM1, stronger effect = lower value 0.889 | S. cerevisiae deletion strains, locus YKL067W, strain YNK1, stronger effect = lower value 0.935 | S. cerevisiae deletion strains, locus YKL101W, strain HSL1, stronger effect = lower value 0.917 | S. cerevisiae deletion strains, locus YKL193C, strain SDS22, stronger effect = lower value 0.96 | S. cerevisiae deletion strains, locus YKL203C, strain TOR2, stronger effect = lower value 1.01 | S. cerevisiae deletion strains, locus YLR133W, strain CKI1, stronger effect = lower value 0.882 | S. cerevisiae deletion strains, locus YLR403W, strain SFP1, stronger effect = lower value 0.913 | S. cerevisiae deletion strains, locus YML070W, strain DAK1, stronger effect = lower value 0.887 | S. cerevisiae deletion strains, locus YMR001C, strain CDC5, stronger effect = lower value 0.975 | S. cerevisiae deletion strains, locus YMR205C, strain PFK2 (second series), stronger effect = lower value 0.923 | S. cerevisiae deletion strains, locus YMR277W, strain FCP1, stronger effect = lower value 0.988 | S. cerevisiae deletion strains, locus YNL006W, strain LST8, stronger effect = lower value 0.986 | S. cerevisiae deletion strains, locus YNL020C, strain ARK1, stronger effect = lower value 0.887 | S. cerevisiae deletion strains, locus YNL161W, strain CBK1, stronger effect = lower value 0.978 | S. cerevisiae deletion strains, locus YNL183C, strain NPR1, stronger effect = lower value 0.965 | S. cerevisiae deletion strains, locus YNL207W, strain RIO2, stronger effect = lower value 0.974 | S. cerevisiae deletion strains, locus YNL222W, strain SSU72, stronger effect = lower value 0.982 | S. cerevisiae deletion strains, locus YNL307C, strain MCK1 (second series), stronger effect = lower value 0.816 | S. cerevisiae deletion strains, locus YOL078W, strain AVO1, stronger effect = lower value 0.96 | S. cerevisiae deletion strains, locus YOL136C, strain PFK27, stronger effect = lower value 0.86 | S. cerevisiae deletion strains, locus YOR061W, strain CKA2, stronger effect = lower value 0.847 | S. cerevisiae deletion strains, locus YOR119C, strain RIO1, stronger effect = lower value 0.978 | S. cerevisiae deletion strains, locus YOR231W, strain MKK1, stronger effect = lower value 0.869 | S. cerevisiae deletion strains, locus YOR329C, strain SCD5, stronger effect = lower value 0.978 | S. cerevisiae deletion strains, locus YPL031C, strain PHO85, stronger effect = lower value 0.94 | S. cerevisiae deletion strains, locus YPL153C, strain RAD53, stronger effect = lower value 0.925 | S. cerevisiae deletion strains, locus YPL204W, strain HRR25, stronger effect = lower value 0.889 | S. cerevisiae deletion strains, locus YPL209C, strain IPL1, stronger effect = lower value 0.972 | S. cerevisiae deletion strains, locus YPL256C, strain CLN2, stronger effect = lower value 0.863 | S. cerevisiae deletion strains, locus YPR025C, strain CCL1, stronger effect = lower value 0.981 | S. cerevisiae deletion strains, locus YPR106W, strain ISR1, stronger effect = lower value 0.969 | S. cerevisiae deletion strains, locus YPR111W, strain DBF20, stronger effect = lower value 0.978 | S. cerevisiae deletion strains, strain NNK1, stronger effect = lower value 0.961 | S. cerevisiae deletion strains, strain TSCII, stronger effect = lower value 0.966

Cc1cccc(Cn2nc(C(C)(C)C)cc2C(=O)O)c1
inactive: [1] 0.96 | [2] 0.96 | [3] 1 | [4] 0.978 | [5] 0.98 | [6] 0.998 | [7] 0.97 | [8] 1.03 | [9] 0.949 | S. cerevisiae deletion strains, locus YJL187C, strain SWE1, stronger effect = lower value 0.973 | [10] 0.971 | S. cerevisiae deletion strains, locus YJR075W, strain HOC1, stronger effect = lower value 0.963 | S. cerevisiae deletion strains, locus YKL190W, strain CNB1, stronger effect = lower value 0.982 | [11] 0.882 | [12] 0.969 | [13] 1.02 | [14] 0.905 | [15] 1 | [16] 0.946 | [17] 0.998 | [18] 0.985 | [19] 0.997 | [20] 0.946 | [21] 1 | [22] 0.978 | [23] 1.01 | [24] 0.986
